Several values for one entry are separate records, joined by “and”; a condition that tells them apart may be missing. Identical values can stand only once. Compounds without any hit were thinned out: in the full panel of roughly 83,000, 20% have a hit.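 In brief: 96-well plates, 48 h treatment, single concentration, percent growth endpoint.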 Activity calls are given as the source filed them. How the source made its calls: active means growth percent below 10; inactive means the rest.

These results are taken from PubChem BioAssay (NCI).

Test systems include T-47D breast; BT-549 breast; MDA-MB-435 melanoma; SW-620 colon; MCF7 breast; HCT-116 colon; HCC-2998 colon; KM12 colon.
Test in all cases: NCI-60 one-dose screen, 48 h (100 = growth as untreated, 0 = no growth, -100 = all killed)
Conditions in all cases: 10 µM unless noted

Take `COc1ccccc1OCC(O)CO` (stereo unspecified): the growth in the assay on T-47D breast was 91.4% (inactive) and 105% (inactive); in the assay with BT-549 breast it was 107% (inactive); in the assay on MDA-MB-435 melanoma it was 76.7% (inactive) and 96.1% (inactive); in the assay with SW-620 colon, 101% (inactive) and 109% (inactive); in the assay on MCF7 breast, 94.1% (inactive) and 105% (inactive); in the assay on HCT-116 colon it was 106% (inactive) and 102% (inactive). For the same compound, the growth was 95% (inactive) and 86.1% (inactive) in the assay on HCC-2998 colon; 98% (inactive) and 108% (inactive) with KM12 colon.

Consider `O=C(O)c1ccc2c3ccc(C(=O)O)c4c(C(=O)O)ccc(c5ccc(C(=O)O)c1c25)c43`, for which the growth is 97.2% (inactive) with T-47D breast; 64.8% (inactive) in the assay with BT-549 breast; 101% (inactive) in the assay on MDA-MB-435 melanoma; 97.5% (inactive) in the assay with SW-620 colon; 93.3% (inactive) with MCF7 breast; 90.1% (inactive) with HCT-116 colon. Besides, the growth in the assay on HCC-2998 colon is 76.9% (inactive); in the assay with KM12 colon it was 100% (inactive).

Turning to `Cc1cc(O)c(C(C)C)cc1N=O`, the growth was 82.5% (inactive) and 90.9% (inactive) in the assay with T-47D breast; 114% (inactive) and 95.9% (inactive) in the assay on BT-549 breast; 99.5% (inactive) and 117% (inactive) in the assay with MDA-MB-435 melanoma; 123% (inactive) and 104% (inactive) in the assay on SW-620 colon; 90.8% (inactive) and 94.9% (inactive) with MCF7 breast; 94.4% (inactive) and 93.8% (inactive) with HCT-116 colon. Further, the growth was 98.1% (inactive) and 102% (inactive) in the assay with HCC-2998 colon; 109% (inactive) and 110% (inactive) in the assay with KM12 colon.

`COc1ccc(/C=N/Nc2nc3ccccc3s2)cc1`: the growth was 86.6% (inactive) with T-47D breast; 97.6% (inactive) in the assay on BT-549 breast; 83.3% (inactive) with MDA-MB-435 melanoma; 94.8% (inactive) with SW-620 colon; 61.1% (inactive) with MCF7 breast; 83.3% (inactive) in the assay on HCT-116 colon. For the same compound, the results for the growth in the assay with HCC-2998 colon and with KM12 colon were 104% (inactive) and 87.6% (inactive), respectively.

As to `O=C(c1ccncc1)c1c(Cc2ccccc2)ccc2ccccc12`, the growth in the assay with T-47D breast was 113% (inactive); with BT-549 breast, -7.98% (active); in the assay on MDA-MB-435 melanoma, 83.2% (inactive); with SW-620 colon it was 90.4% (inactive); in the assay with MCF7 breast, 101% (inactive); with HCT-116 colon, 82% (inactive). The growth is 37.3% (inactive) in the assay on HCC-2998 colon and 102% (inactive) with KM12 colon.

As to `CCCCNC(=O)c1ccccc1C`, the growth was 96.9% (inactive) with T-47D breast; 94.1% (inactive) in the assay on BT-549 breast; 97.9% (inactive) with MDA-MB-435 melanoma; 104% (inactive) in the assay with SW-620 colon; 89.8% (inactive) in the assay with MCF7 breast; 90.2% (inactive) in the assay with HCT-116 colon. Besides, the growth is 88.3% (inactive) with HCC-2998 colon and 101% (inactive) in the assay on KM12 colon.

As to `COC(=O)c1nc(N)nc(C(=O)OC)c1C(=O)c1cccc2ccccc12`, the growth with T-47D breast was 109% (inactive); in the assay on BT-549 breast, 133% (inactive); in the assay on MDA-MB-435 melanoma it was 108% (inactive); in the assay on SW-620 colon it was 118% (inactive); in the assay with MCF7 breast, 94.5% (inactive); in the assay on HCT-116 colon, 111% (inactive). For the same compound, the growth is 106% (inactive) with HCC-2998 colon and 110% (inactive) with KM12 colon.

Consider `CCOP(=O)(OCC)/C(C#N)=C/c1c(C)[nH]c2ccccc12`, for which the growth in the assay with T-47D breast was 85.1% (inactive); in the assay on BT-549 breast, 98.3% (inactive); with MDA-MB-435 melanoma it was 12.9% (inactive); in the assay with SW-620 colon, 98.2% (inactive); with MCF7 breast, 96.2% (inactive); in the assay on HCT-116 colon it was 101% (inactive). Besides, the growth in the assay with HCC-2998 colon is 107% (inactive); in the assay on KM12 colon, 100% (inactive).

Regarding `CCOC(=N)c1ccc(C(=N)OCC)cc1`, the growth was 84% (inactive) in the assay with T-47D breast; 98.2% (inactive) in the assay on BT-549 breast; 114% (inactive) in the assay on MDA-MB-435 melanoma; 119% (inactive) with SW-620 colon; 92.3% (inactive) in the assay on MCF7 breast; 96% (inactive) with HCT-116 colon. The growth in the assay on HCC-2998 colon is 109% (inactive); in the assay on KM12 colon it was 105% (inactive).

With `N#Cc1ccc(/C=C/C(=O)c2ccccc2)cc1`, the growth in the assay on T-47D breast was 88.3% (inactive) and 82.5% (inactive); in the assay with BT-549 breast, 98% (inactive) and 96.5% (inactive); in the assay with MDA-MB-435 melanoma it was 84.4% (inactive) and 95.2% (inactive); in the assay on SW-620 colon it was 19.1% (inactive) and 1.04% (active); in the assay on MCF7 breast, 3.73% (active) and 34.9% (inactive); in the assay on HCT-116 colon it was -97.4% (active) and -60.8% (active). For the same compound, the growth in the assay on HCC-2998 colon is 110% (inactive) and 7.47% (active); in the assay with KM12 colon it was -47.9% (active) and 15.7% (inactive).

Turning to `Cc1ccc([N+](=O)[O-])cc1Br`, the growth in the assay on T-47D breast was 89.1% (inactive); in the assay with BT-549 breast, 110% (inactive); in the assay on MDA-MB-435 melanoma, 85.6% (inactive); in the assay with SW-620 colon, 91.8% (inactive); in the assay with MCF7 breast it was 97.6% (inactive); in the assay with HCT-116 colon it was 90.8% (inactive). Further, the growth with HCC-2998 colon is 117% (inactive); with KM12 colon, 103% (inactive).

Regarding `COc1cc(NCCCCCNC(C)C)c2ncccc2c1`, the growth in the assay on T-47D breast was 82.3% (inactive); in the assay with BT-549 breast it was 89.1% (inactive); with MDA-MB-435 melanoma it was 97.8% (inactive) and 106% (inactive); with SW-620 colon, 87.2% (inactive) and 106% (inactive); with MCF7 breast it was 85.3% (inactive) and 86.4% (inactive); with HCT-116 colon, 96.9% (inactive) and 90.3% (inactive). The growth in the assay on HCC-2998 colon was 102% (inactive) and 90.2% (inactive); in the assay on KM12 colon, 91.4% (inactive).
